Compound activity (PubChem)
TIM10 inh – growth inhibitors of isogenic TIM10 control yeast, primary screen, counter-screen for tim10-1 yeast inhibitor project, luminescence, uHTS | hit rate 1.4% among 330,000 | S. cerevisiae TIM10 strain growth, BacTiter-Glo luminescence, 24 h | inhibition, % at 10 µM | AID 463195, 2010;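 active = inhibition of 40% or more at the single tested concentration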;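 note: wild-type TIM10 isogenic control strain grown at permissive 25 °C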
PfHsp90 set2 – growth inhibition of PfHsp90-expressing yeast, primary screen, antimalarial PfHsp90 inhibitor project, S. cerevisiae, BacTiter-Glo luminescence, single point, set 2; BacTiter-Glo ATP, 48 h; yeast lacking PDR1 and PDR3 efflux regulators; inhibition, % at 9.4 µM; hit rate 0.32% among 310,000; AID 504621, 2011;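 active = every replicate shows inhibition above about 80%, whatever the replicate mean, limit read from the data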;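 note: 0% = DMSO neutral controls and 100% = 20 µM radicicol positive controls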
tim23-1 inh – growth inhibitors of tim23-1 mutant yeast, primary screen, luminescence, uHTS | inhibition, % at 20 µM | S. cerevisiae tim23-1 growth, BacTiter-Glo luminescence, 24 h | hit rate 1.3% among 330,000;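 active = growth inhibition of the mutant yeast at or above 50%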;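 note: temperature-sensitive mutant grown at 25 °C; plate controls were DMSO-treated mutant yeast for no effect and medium wells lacking yeast for full effect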
SKKanGAS inh – S. pyogenes SKKanGAS growth inhibitors in kanamycin, primary screen, streptokinase expression inhibitor project, SKKanGAS strain, BacTiter-Glo luminescence. 6 h. inhibition, % at 7.5 µM. hit rate 1.3% among 300,000;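 active = mean replicate score, as percent of positive control median, at least 50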;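 note: strain carries kanamycin resistance gene driven by streptokinase promoter and grows in 40 µg/ml kanamycin; loss of luminescence reflects streptokinase promoter inhibition or plain growth inhibition; 0% = median of DMSO wells and 100% = positive control at its reference dose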
tim10-1 inh – growth inhibitors of tim10-1 mutant yeast, primary screen, luminescence, uHTS. S. cerevisiae tim10-1 ts strain growth, BacTiter-Glo, 24 h. inhibition, % at 20 µM. hit rate 2.2% among 330,000;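 active = inhibition of at least 40%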;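 note: mutant grown at 25 °C; 0% = DMSO wells with yeast and 100% = wells holding no yeast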
The depositor's hits bear a star. In the library only some 4.4% were active in any assay of this set; here they are far more common.

CC12CCC(C(=O)Nc3cccc(Cl)c3Cl)([C@H](Br)C1=O)C2(C)C (some centres undefined) was read as TIM10 inh 15, PfHsp90 set2 -21, tim23-1 inh 17, SKKanGAS inh 54* and tim10-1 inh 17.
Screening O=C(O)c1ccc(N/N=C/c2ccc(-c3ccccc3)cc2)cc1 returned PfHsp90 set2 98* and SKKanGAS inh 28.
COc1cccc(NC(=O)C2CCN(C(=O)[C@@H]3Cc4ccccc4CN3C(=O)OC(C)(C)C)CC2)c1 was read as TIM10 inh 7, PfHsp90 set2 -5, tim23-1 inh 3, SKKanGAS inh 2 and tim10-1 inh 7.
For COc1ccc2cc(C(=O)C3CCCN(Cc4cccc(C)n4)C3)ccc2c1 (centres undefined) the results were TIM10 inh -3, PfHsp90 set2 2, tim23-1 inh 43, SKKanGAS inh 79* and tim10-1 inh 38.
Screening O=C(O)C(Oc1ccc2c(c1)oc(=O)c1ccccc12)c1ccccc1 (centres undefined) returned TIM10 inh 6, PfHsp90 set2 -10, tim23-1 inh -7, SKKanGAS inh 17 and tim10-1 inh -5.
Screening S=C(NCCCN1CCOCC1)N(Cc1ccccc1)Cc1ccccc1 returned TIM10 inh 10, PfHsp90 set2 6, tim23-1 inh -4, SKKanGAS inh -1 and tim10-1 inh 17.
O=C1C(Cl)=C(NCCc2ccccc2)C(=O)c2ccccc21 was read as PfHsp90 set2 116*.
O=[N+]([O-])c1ccccc1-c1cc(-c2cc(Cl)ccc2O)n[nH]1 was read as PfHsp90 set2 58 and SKKanGAS inh 13.
O=C(CN1C(=O)NC(Cc2ccccc2)C1=O)Nc1ccc(F)c(Cl)c1 (centres undefined) was read as TIM10 inh -10, PfHsp90 set2 -3, tim23-1 inh -9 and tim10-1 inh -18.
For CCCOc1ccccc1OCC(=O)Nc1cccc(S(=O)(=O)NC2=NCCC2)c1 the results were TIM10 inh 1, PfHsp90 set2 5, tim23-1 inh 13 and tim10-1 inh 5.
O=S(=O)(/C=C/C=C/S(=O)(=O)c1ccccc1)c1ccccc1 was read as PfHsp90 set2 2.
`CC(=O)c1ccc(NC(=S)NN2C(C)CCCC2C)cc1` (centres undefined) gave TIM10 inh -2, tim23-1 inh 4, SKKanGAS inh -15 and tim10-1 inh 18.
`O=C(COC(=O)CNC(=O)c1ccccc1F)Nc1nnc(-c2ccccc2)o1` gave TIM10 inh -3, PfHsp90 set2 7, tim23-1 inh 0, SKKanGAS inh 28 and tim10-1 inh 2.
Screening Cn1c(-c2c(N)n(C3CCCC3)c3nc4ccccc4nc23)nc2ccccc21 returned TIM10 inh 22, tim23-1 inh 44, SKKanGAS inh 102* and tim10-1 inh -1.
Screening Cc1c(C(=O)N(Cc2ccccc2)Cc2cccs2)cnn1-c1ccc(Cl)cc1 returned TIM10 inh -2, PfHsp90 set2 105*, tim23-1 inh 7, SKKanGAS inh 25 and tim10-1 inh 18.
`COc1cc(/C=C2/SC(=S)N(Cc3ccccc3)C2=O)ccc1O` gave TIM10 inh 16, PfHsp90 set2 -1, tim23-1 inh 42, SKKanGAS inh 66* and tim10-1 inh -1.
For OCC#CCSc1nnc(-c2ccc(Br)cc2)o1 the results were TIM10 inh 35, PfHsp90 set2 5, tim23-1 inh 14, SKKanGAS inh -3 and tim10-1 inh 16.
`c1ccc(CSc2ncnc3c2oc2ccccc23)cc1` gave TIM10 inh 18, PfHsp90 set2 -6, tim23-1 inh 8, SKKanGAS inh 52* and tim10-1 inh 23.
`CC(=O)c1ccc(-c2ccc([C@H]3[C@H]4C=CC[C@@H](C)[C@@H]4C(=O)N3Cc3ccccc3)c(F)c2)cc1` gave TIM10 inh 6, PfHsp90 set2 -11, tim23-1 inh 20, SKKanGAS inh 33 and tim10-1 inh 20.
`CCCc1nc(SCC(=O)N2CCCCCC2)c2c(=O)n(C)c(=O)n(C)c2n1` gave SKKanGAS inh 50*.
For CCc1ccccc1OCC(=O)NNCC(=O)Nc1cccc(C#N)c1 the results were TIM10 inh -4, PfHsp90 set2 6, tim23-1 inh -5 and tim10-1 inh -3.
Screening CCNC(=O)c1c(NC(=O)c2cc(-c3cc(C)ccc3O)n[nH]2)sc2c1CCCC2 returned TIM10 inh 2, PfHsp90 set2 4, tim23-1 inh 14, SKKanGAS inh 82* and tim10-1 inh 27.
Screening CC(C)NC(=O)Nc1cccc2c1O[C@H](CN(C)C(=O)NC1CCCCC1)[C@H](C)CN([C@H](C)CO)C2=O returned TIM10 inh -4, PfHsp90 set2 -12, tim23-1 inh -4 and tim10-1 inh -4.
For Clc1ccc2c(N/N=C/c3cccc(Br)c3)ccnc2c1 the results were PfHsp90 set2 -23 and SKKanGAS inh 82*.
CC(C)c1ccc(OCC(=O)NNC(=S)NC(=O)c2cccs2)c(Br)c1 was read as TIM10 inh 23, PfHsp90 set2 -16, tim23-1 inh 31, SKKanGAS inh 78* and tim10-1 inh 34.
COc1ccc(-n2nc(C(=O)c3cccs3)cc(-c3nc4ccccc4[nH]3)c2=N)cc1 was read as TIM10 inh 12, tim23-1 inh -1, SKKanGAS inh 58* and tim10-1 inh 24.
Screening Cc1ccc(NC(=O)c2c(Cl)nc3ccccn23)cc1 returned TIM10 inh 18, PfHsp90 set2 1, tim23-1 inh 20, SKKanGAS inh -5 and tim10-1 inh 31.
For COc1ccc(N2CCN(C(=O)c3ccc(CNS(=O)(=O)c4cc(C)ccc4C)cc3)CC2)cc1 the results were TIM10 inh 24, PfHsp90 set2 -1, tim23-1 inh 34, SKKanGAS inh 8 and tim10-1 inh 31.
For CC1=CC(=O)C=C(C)C1=NOS(=O)(=O)c1ccccc1 the results were PfHsp90 set2 106* and SKKanGAS inh -1.
COc1ccc(-c2cc(-c3ccccc3)c(C#N)c(SCC(=O)O)n2)cc1 was read as TIM10 inh 22, PfHsp90 set2 -3, tim23-1 inh 41, SKKanGAS inh 9 and tim10-1 inh 16.
